# AmpC no deterg: inhibitors of E. coli AmpC beta-lactamase without detergent. AID 485341. AmpC nitrocefin hydrolysis, absorbance 480 nm, 0.0001% Triton. actives 0.52% (n = 330,000). Potency, µM (doses to about 57.1 µM), without a hit: at the top dose activity change, negative = inhibition, hits mostly inhibitors;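 further: plate controls were no compound for no effect and no enzyme for full effect; nearly all actives have a fitted effect of over 20% in size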
# Target sequence (P00811 whole entry, looked up): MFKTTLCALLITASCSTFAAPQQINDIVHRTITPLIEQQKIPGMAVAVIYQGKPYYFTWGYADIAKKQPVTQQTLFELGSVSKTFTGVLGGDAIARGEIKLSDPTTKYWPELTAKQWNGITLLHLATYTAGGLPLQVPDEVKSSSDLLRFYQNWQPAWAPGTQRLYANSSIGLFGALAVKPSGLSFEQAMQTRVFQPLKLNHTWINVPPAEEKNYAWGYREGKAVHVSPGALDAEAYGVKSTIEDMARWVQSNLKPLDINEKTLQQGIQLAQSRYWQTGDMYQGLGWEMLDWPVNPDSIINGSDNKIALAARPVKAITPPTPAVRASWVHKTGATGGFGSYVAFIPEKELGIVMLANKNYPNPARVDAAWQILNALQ
#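 20 mM phosphate pH 7.0 + 0.01% (detergent screen) or 0.0001% Triton X-100; 5.3 nM AmpC reagent; cpd preinc 15 min RT; nitrocefin (800 uM stock) to start; A480 q20 s × 4 min; Activity was normalised to no-enzyme and no-compound control wells.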
# AmpC detergent: inhibitors of E. coli AmpC beta-lactamase with detergent; AmpC hydrolysis of nitrocefin, absorbance 480 nm, 0.01% Triton; Potency, µM (highest dose often 114 µM), for the others: at the highest dose activity change, negative = inhibition, usual class: inhibitors; actives 0.041% (n = 370,000); AID 485294;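 further: 0% = no-compound wells and -100% = no-enzyme wells; nearly all actives have a fitted effect of over 25% in size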
#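 20 mM phosphate pH 7.0 + 0.01% (detergent screen) or 0.0001% Triton X-100; 5.3 nM AmpC reagent; cpd preinc 15 min RT; nitrocefin (800 uM stock) to start; A480 q20 s × 4 min; Activity was normalised to no-enzyme and no-compound control wells.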
# Sm TGR block: blocks Schistosoma mansoni thioredoxin glutathione reductase. purified TGR, DTNB reduction, TNB absorbance 405 nm. actives 3% (n = 360,000). Potency, µM (highest dose often 114 µM), for the others: at the top dose activity change, negative = inhibition, hits mostly inhibitors. Q962Y6; further: nearly all actives have a fitted effect of over 60% in size
#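 TGR 20 nM + NADPH 100 uM (dispensed conc.), cpd preinc 15 min RT; start with NADPH (500 uM addition) then DTNB (15 mM addition). Kinetic TNB absorbance, 405 nm filter. Four-parameter Hill fit across titration.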
# * hit, by the source's call; ? = inconclusive; / = not tested or not shown; [ ] = dose if it differs, or a comment. A selection: hits, their analogues and other compounds. The true share with any hit is near 3.3%. The call rests on the fitted dose curve; in most records, active means well fitted curve in the direction sought with a large enough effect; inconclusive means small, poorly fitted or top-dose-only effect, or another doubt; inactive means no such curve, though single readings can be large; an effect the other way counts as inactive or inconclusive. Unless noted, on the % scale 0 is the no-effect control and ±100 the full control effect; potency means the concentration at half of the fitted maximal effect.
SMILES,AmpC no deterg,AmpC detergent,Sm TGR block
COc1cccc(C(=O)Oc2c(Sc3ccc(C)cc3)c(C)nn2C(C)(C)C)c1OC,/,13%,3%
COc1ccc(N2Cc3cccc(C(=O)Nc4ccc(C(C)C)cc4)c3C2=O)cc1,/,0%,-13%
Cc1ccc(-c2nc(CS(=O)CC(=O)NC3CCCCC3)c(C)o2)cc1 (stereo not drawn),72%,0%,13µM*
Cn1c(=O)c(C(=O)COC(=O)c2cc(C3CC3)nc3ccccc23)c(N)n(Cc2ccccc2)c1=O,6%,?,-2%
CCCCCCn1cnc2c(c1=O)c1nc3ccccc3nc1n2/N=C/c1ccco1,-11%,-7%,14µM*
CC(=O)c1cccc(OCc2cc(C(=O)N3CC4C[C@@H]5CC3C[C@H](C4)C5)no2)c1,53%,-3%,32µM*
Cc1cc(NCc2ccccn2)n2nc(C)c(-c3ccccc3)c2n1,61%,-1%,1%
CCNc1sc(C(=O)c2cccs2)c(N)c1-c1nc2ccccc2s1,-36%,-17%,-10%
CN1CCN(CC(=O)N2N=C(c3cccs3)CC2c2ccco2)CC1 (stereo not drawn),-27%,-5%,3%
N#Cc1c(C(F)(F)F)cc(-c2cccs2)nc1SCC(=O)Nc1ccc(F)cc1,/,9%,-1%
Cc1c(Cl)cccc1NC(=O)CSc1nc2ncccc2o1,/,-5%,38%
Cc1c(NC2(C#N)CCCC2)c(=O)n(-c2ccccc2)n1C,0%,-6%,40µM*
CCOc1ccc(-c2cc3c(=O)n(Cc4nc(-c5ccc(OCC)c(OC)c5)oc4C)ccn3n2)cc1Cl,/,2%,-6%
CN1CCN(S(=O)(=O)c2ccc(NC(=S)NC(=O)c3ccc(Cl)cc3)cc2)CC1,90%,2%,22µM*
CNC(=S)NNC(=O)Cc1ccccc1,0.28µM*,-1%,34%
COc1cccc(-c2nc3ccccc3s2)c1O,-27%,-5%,/
COc1cccc(CNC(=O)c2ccc(CS(=O)Cc3ccc(Cl)cc3)o2)c1 (stereo not drawn),/,14%,-22%
COc1ccc(Nc2nnc(-c3ccc(C)c(S(=O)(=O)NCc4nc5ccccc5[nH]4)c3)c3ccccc23)cc1,/,2%,-4%
CC1CN(C(C)C(=O)NNC(=O)c2ccc(F)cc2)CC(C)O1 (stereo not drawn),-7%,/,/
O=CN/N=C/c1c(O)ccc2ccccc12,-32%,0%,0%
O=S1(=O)c2ccccc2N(Cc2cccc(F)c2)c2ccccc21,/,0%,-10%
O=C(NCSc1ccnc(SCNC(=O)c2ccccc2)n1)c1ccccc1,-17%,?,?
CC(C)c1nnc(NC(=O)CCS(=O)(=O)c2nc(-c3cccs3)cc(C(F)(F)F)n2)s1,25%,-4%,20µM*
CS(=O)(=O)Nc1ccccc1C(=O)N1CCN(c2ccccc2)CC1,-15%,-3%,-17%
C#CCOc1ccc(C2C3=C(CC(C)(C)CC3=O)N(CC(=O)O)C3=C2C(=O)CC(C)(C)C3)cc1,-7%,1%,0%
SMILES,AmpC no deterg,AmpC detergent,Sm TGR block
Cc1cc(NC(c2nnc(-c3ccccc3)o2)c2ccccc2F)ccc1Br (stereo not drawn),/,23%,4%
Cc1cc(CNC(=O)CC2C(=O)NCCN2Cc2ccccc2C(F)(F)F)on1 (stereo not drawn),21%,11%,35µM*
CC(/C=N/NC(=O)c1cccs1)=C\c1ccco1,-36%,-4%,32µM*
COc1ccc(S(=O)(=O)Cc2ccc(C(=O)NCc3ccccn3)o2)cc1,4%,1%,35µM*
O=C1C=C(c2ccccc2)C(=O)N1Nc1ccccc1,-31%,9%,14µM*
Cc1ccccc1CNC(=O)COc1ccccc1,-23%,?,-3%
CC(C)N1CCc2c(sc(NC(=O)CCS(=O)(=O)c3ccccc3)c2C#N)C1,-10%,-12%,14µM*
CCCn1c(C)nc2c(c1=O)c1nc3ccccc3nc1n2CCC1=CCCCC1,-6%,-7%,-21%
Cc1cccc2nc(=S)n(C(=O)c3ccco3)n12,-15%,-4%,22µM*
O=C(O)C1(c2ccccc2)CCN(S(=O)(=O)c2ccc(Br)cc2)CC1,-17%,?,89µM*
Brc1ccc(Cn2c(-c3ccc(Br)o3)nc3ccccc32)o1,4%,?,22µM*
CS(=O)(=O)c1ncc(Cl)c(C(=O)Nc2ccc(OC(F)F)cc2)n1,31%,-5%,7.9µM*
CCCn1nnc(NC(=O)c2ccc(-c3cccc(Cl)c3)o2)n1,1%,-10%,-39%
Cc1ccc2nc(C)cc(Cl)c2c1,-22%,-8%,4%
COc1ccc(NC(=S)Nc2ccc(OC)cc2OC)c(OC)c1,-9%,?,-3%
Cn1cc(CN2CCc3ccccc3C2)c2ccccc21,-19%,2%,?
O=C1CCCC2=C1C(c1ccc(O)c(O)c1)c1c(ccc3ncccc13)N2 (stereo not drawn),-17%,-6%,?
Cc1ccc2oc(-c3ccc(Cl)c(NC(=O)c4cc5ccccc5o4)c3)nc2c1,/,8%,6%
COc1ccc(CNC(=O)c2ccc3c(c2)N(Cc2c(F)cccc2Cl)C(=O)CS3)cc1,/,7%,1%
O=C(O)c1ccc2nc(-c3cc4cc(Cl)ccc4oc3=O)[nH]c2c1,/,3%,-1%
Brc1cccc(-c2nnn3c2nc(NCc2ccc4c(c2)OCO4)c2ccccc23)c1,/,3%,-6%
C/C=C/C=C\C(=O)Nc1cccc(C2=NOC3(C2)C[C@@H](C(N)=O)N(C(=O)c2cc([N+](=O)[O-])cc([N+](=O)[O-])c2)C3)c1 (stereo partly drawn),80%,3%,3.5µM*
CCOC(=O)Cc1csc(NC(=O)/C=C/c2ccco2)n1,-22%,2%,11µM*
Cc1ccc(S(=O)(=O)C(CNS(=O)(=O)c2cc(F)ccc2F)c2cccs2)cc1 (stereo not drawn),/,-7%,?
CC1CCN(S(=O)(=O)c2ccc3c(ccc(=O)n3CC(=O)Nc3ccc(C(C)C)cc3)c2)CC1,/,9%,4%
SMILES,AmpC no deterg,AmpC detergent,Sm TGR block
COC(=O)COc1ccc(/C=C2/NC(=O)N(CC(=O)OC)C2=O)cc1,-11%,1%,13%
C/C(CC(=O)Nc1ccc2c(c1)OCO2)=N\NC(=O)c1ccccc1N,8%,-3%,?
O=C(NCCc1ccc(F)cc1)C(=O)NCC(c1ccco1)S(=O)(=O)c1ccccc1 (stereo not drawn),/,3%,-23%
COC(=O)CN1C(=O)C(C)(C)c2cc(S(=O)(=O)Nc3ccc(Br)cc3F)ccc21,/,-3%,-2%
CCOc1ccc(N2C(=O)CC(N3CCN(c4ccc(F)cc4)CC3)C2=O)cc1 (stereo not drawn),4%,-1%,45µM*
COc1cccc(CNC(=O)CCl)c1,-2%,1%,?
CC(C)c1ccc(NC(=O)CCn2c(=O)c3cccn3c3ccccc32)cc1,/,9%,-18%
CC(=O)Nc1ccc(S(=O)(=O)N(C)c2ccccc2)cc1,-17%,-11%,-13%[11.4 µM]
Cc1c(/C=N/Nc2ccc(F)cc2)c(O)n(C)c(=O)c1C#N,-15%,6%,25µM*
CCOC(=O)CNC(=O)c1cc(C)oc1C,-4%,-1%,35µM*
COc1ccc(C(=O)Nc2nc(-c3nnn(-c4ccc(F)cc4F)c3C)ns2)cc1,/,1%,2%
Cc1c2cnn(-c3ccccc3)c(=O)c2c(C)n1CCCC(=O)Nc1ccc(F)cc1F,/,2%,?

# Assay outcomes from PubChem.
